# Assay results from PubChem BioAssay (NCATS).
# A number with no mark means an inactive call. Records with an inconclusive call do not appear. Active and inactive are the calls of the source. Calls come from the whole dose curve; as a rule, active = well fitted curve in the direction sought with a large enough effect; inconclusive = small, poorly fitted or top-dose-only effect, or another doubt; inactive = no such curve, though single readings can be large; an effect the other way counts as inactive or inconclusive.
# Tests used:
# [1] = target: Cytochrome P450 3A4 (Homo sapiens) (UniProt P08684); assay: qHTS Assay for Activators of Cytochrome P450 3A4 (AID 885); note: nearly all actives have a fitted effect of over 65% in size
# Procedure, shortened: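 20nM CYP3A4 + 25uM Luciferin-PPXE (=KM), 200mM KPO4; cpd 10 min RT; NADPH regen, 60 min RT; stop w/ detection buffer, 20 min; luminescence. Normalized to 57 uM ketoconazole.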
# [2] = target: Cytochrome P450 3A4 (Homo sapiens) (UniProt P08684); assay: qHTS Assay for Inhibitors and Substrates of Cytochrome P450 3A4 (AID 884); note: potency is the fitted concentration of half-maximal effect; nearly all actives have a fitted effect of over 50% in size
# Procedure, shortened: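 20 nM human CYP3A4 with 25 uM Luciferin-PPXE (at KM) in 200 mM KPO4, preincubated 10 min with compound; NADPH regeneration started a 60 min RT reaction. Luciferin detected by luminescence, normalized to 57 uM ketoconazole as full inhibition.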
# [3] = Confirmation and Secondary Assay for Modulators of Hemoglobin Beta Chain Splicing at IVS2 654 locus (AID 910);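 note: HeLa cells stably carrying EGFP split by mutant beta-globin IVS2-654 intron; per-well total GFP intensity by laser scanning cytometry after 2-day treatment; % of control where 0% means no effect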
# Procedure, shortened: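 Readout: per-well total peak green fluorescence (488 nm ex, 500–520 nm em) from objects 5–250 µm, reflecting correct splicing of an EGFP-654 reporter. Compounds were applied for 2 days at 37 °C to overnight-plated HeLa EGFP-654 cells; controls were DMSO and 500 nM IVS2-654 PNA.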
# [4] = Confirmation and Secondary Assay for Modulators of Hemoglobin Beta Chain Splicing at IVS2 705 locus (AID 930);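 note: HeLa cells stably expressing the EGFP-705 splicing reporter; series mostly up to about 46 µM; % of control where 0% means no effect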
# Procedure, shortened: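 HeLa cells stably carrying EGFP interrupted by mutant beta-globin IVS2-705 intron (CMV-driven) were seeded at 500 cells/well, treated next day with compound for 2 days at 37C; corrected splicing restores EGFP, read as total peak GFP intensity per well.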
# [5] = target: Cytochrome P450 2D6 (Homo sapiens) (UniProt P10635); assay: qHTS Assay for Inhibitors and Substrates of Cytochrome P450 2D6 (AID 891); note: nearly all actives have a fitted effect of over 60% in size; note: potency is the fitted concentration of half-maximal effect
# Procedure, shortened: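 Human CYP2D6 (5 nM) with 30 uM Luciferin-ME EGE (at Km) in 100 mM KPO4, compound preincubated 10 min, then NADPH regeneration system for 60 min at room temperature. Luciferin read by luminescence; normalized to 1.43 uM quinidine.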
# [6] = target: Cytochrome P450 2C19 (Homo sapiens) (UniProt P33261); assay: qHTS Assay for Inhibitors and Substrates of Cytochrome P450 2C19 (AID 899); note: % is set by controls: 0 for no effect and ±100 for the full control effect; nearly all actives have a fitted effect of over 60% in size
# Procedure, shortened: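 Reactions contain 5nM enzyme, 10uM Luciferin-H EGE (KM) and 50mM KPO4; compound preincubates 10 min at 37C, NADPH regeneration starts turnover for 60 min. Luminescence after detection reagent gives activity.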
# Chain of Cytochrome P450 2D6 (Homo sapiens) (P10635 whole entry, looked up): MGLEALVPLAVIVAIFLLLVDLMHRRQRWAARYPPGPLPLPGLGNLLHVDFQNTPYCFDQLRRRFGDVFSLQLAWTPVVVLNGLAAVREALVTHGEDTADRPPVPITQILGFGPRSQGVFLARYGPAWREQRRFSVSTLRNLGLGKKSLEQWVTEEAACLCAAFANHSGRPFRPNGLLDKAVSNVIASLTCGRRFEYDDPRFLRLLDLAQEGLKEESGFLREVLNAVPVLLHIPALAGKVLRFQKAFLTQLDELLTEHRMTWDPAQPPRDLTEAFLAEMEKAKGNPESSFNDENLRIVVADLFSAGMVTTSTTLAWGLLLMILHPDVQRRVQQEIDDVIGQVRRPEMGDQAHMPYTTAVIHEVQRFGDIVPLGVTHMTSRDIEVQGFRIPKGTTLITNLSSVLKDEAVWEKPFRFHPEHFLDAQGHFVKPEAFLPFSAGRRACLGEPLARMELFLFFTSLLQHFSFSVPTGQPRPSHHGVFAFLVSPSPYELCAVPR
# Chain of Cytochrome P450 3A4 (Homo sapiens) (P08684 whole entry, looked up): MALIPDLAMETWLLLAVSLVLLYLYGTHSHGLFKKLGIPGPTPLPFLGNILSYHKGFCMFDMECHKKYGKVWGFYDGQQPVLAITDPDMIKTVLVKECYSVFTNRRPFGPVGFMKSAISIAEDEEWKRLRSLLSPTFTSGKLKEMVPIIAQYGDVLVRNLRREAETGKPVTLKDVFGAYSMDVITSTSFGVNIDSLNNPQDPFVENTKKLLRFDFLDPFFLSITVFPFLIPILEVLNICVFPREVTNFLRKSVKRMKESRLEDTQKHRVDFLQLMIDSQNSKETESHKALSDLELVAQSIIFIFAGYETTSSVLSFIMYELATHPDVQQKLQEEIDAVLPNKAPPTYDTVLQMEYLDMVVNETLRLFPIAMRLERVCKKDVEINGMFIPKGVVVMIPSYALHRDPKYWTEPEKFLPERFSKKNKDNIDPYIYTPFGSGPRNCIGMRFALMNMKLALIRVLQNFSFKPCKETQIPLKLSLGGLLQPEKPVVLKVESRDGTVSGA
# Chain of Cytochrome P450 2C19 (Homo sapiens) (P33261 whole entry, looked up): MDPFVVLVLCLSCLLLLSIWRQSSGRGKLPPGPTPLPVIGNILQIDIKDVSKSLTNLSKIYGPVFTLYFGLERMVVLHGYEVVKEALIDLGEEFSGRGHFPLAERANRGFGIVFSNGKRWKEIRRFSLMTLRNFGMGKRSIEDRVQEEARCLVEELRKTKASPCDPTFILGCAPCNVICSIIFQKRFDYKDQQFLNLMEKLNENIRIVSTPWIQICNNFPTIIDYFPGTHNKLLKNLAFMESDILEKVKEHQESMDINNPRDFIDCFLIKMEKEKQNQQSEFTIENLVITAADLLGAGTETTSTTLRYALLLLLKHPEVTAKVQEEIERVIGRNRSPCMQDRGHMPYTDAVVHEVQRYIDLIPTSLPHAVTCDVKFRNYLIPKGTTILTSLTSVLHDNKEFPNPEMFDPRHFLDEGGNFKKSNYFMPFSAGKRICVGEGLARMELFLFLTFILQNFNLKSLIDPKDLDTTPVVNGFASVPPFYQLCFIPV
structure (smiles),measurement,setting,value
Cn1c(N)c(C(=O)COC(=O)c2cc(C3CC3)nc3ccccc23)c(=O)n(Cc2ccccc2)c1=O,Potency,[1],inactive
N#Cc1ccc(C23CC4(C2)[C@H](CN(Cc2ccc(C(F)(F)F)cc2)[C@@H]4c2ccccc2)C3c2ccccc2)cc1 (stereo partly drawn),Potency,[1],inactive
COc1cccc(-c2cc(=O)c3ccc(OC)cc3o2)c1,Potency,[2],7.94 µM (active)
same,outcome,[3],inactive
same,outcome,[4],inactive
CC(C)=CCC/C(C)=C/CO/N=C1/C[C@@H](O)[C@@H](O)[C@@H]2[C@@H]3C(=O)N(C4CCCCC4)C(=O)[C@H]3CC[C@H]12,"activity change, positive = activation",[1],-36.4% [at 11.4 µM]
Cc1ccc2oc(=O)c3c4cc(O)c(O)c(C)c4oc3c2c1,Potency,[1],inactive
COC(=O)[C@@H]1C[C@@]2(O)[C@H](O)[C@H](O)[C@H](O)C[C@H]2N1Cc1ccc(C(F)(F)F)cc1,Potency,[1],inactive
FC(F)(F)c1ccc(CN2C[C@@H]3C(c4ccc(C(F)(F)F)cc4)C4(c5ccccc5)CC3(C4)[C@H]2c2ccccc2)cc1 (stereo partly drawn),Potency,[1],inactive
COc1cc(OC)c2c(=O)c(-c3ccc4c(c3)OCO4)coc2c1,Potency,[2],6.31 µM (active)
same,outcome,[3],inactive
same,outcome,[4],inactive
Nc1cc(=O)[nH]c(=O)n1CC1CC1,Potency,[1],inactive
COC(=O)C/C=C\[C@@H](C)[C@@H](/C=N\OC[C@@H](C)[C@H](OCc1ccccc1)C(C)C)OC,"activity change, positive = activation",[1],-33% [at 11.4 µM]
C[C@@H](c1ccccc1)N1C(=O)[C@H]2[C@H]3[C@H](O)[C@H](O)C/C(=N/OCc4ccccc4)[C@@H]3CC[C@@H]2C1=O,"activity change, positive = activation",[1],-50% [at 11.4 µM]
same,Potency,[5],inactive
CCC1=C2CC[C@H]3C(=O)N(CC)C(=O)[C@H]3[C@H]2[C@@]2(C)C(=NCC(=O)OC)OC(=O)N2C1=O,Potency,[1],inactive
CCC1=C2CC[C@H]3C(=O)N(C)C(=O)[C@H]3[C@H]2[C@@]2(C)C(=O)N(CC(=O)OC)C(=O)N2C1=O,Potency,[1],inactive
CC1CCC2C(=O)OC(CO)CN2C1c1ccc(Br)cc1 (stereo not drawn),"activity change, positive = activation",[1],-46.2% [at 11.4 µM]
same,Potency,[5],inactive
CC(=O)OC[C@H]1O[C@@H](O/N=C(\C)CCN2CCCc3nc(C)c(C)cc32)[C@H](OC(C)=O)[C@@H](OC(C)=O)[C@H]1OC(C)=O,"activity change, positive = activation",[1],-36.5% [at 11.4 µM]
same,Potency,[5],3.16 µM (active)
COc1ccc(O[C@H]2C=C[C@@H](c3ccccc3)O[C@@H]2CON=C(C)C)cc1,"activity change, positive = activation",[1],-40.2% [at 11.4 µM]
CC(=O)N1[C@H](C)C=C[C@]1(Cc1ccccc1)C(=O)NCc1ccccn1,Potency,[1],inactive
CC(C)(C)N1C(=O)[C@H]2[C@H]3[C@H](O)[C@H](O)C/C(=N/OC[C@@H](O)COCc4ccco4)[C@H]3CC[C@@H]2C1=O,"activity change, positive = activation",[1],-30.9% [at 11.4 µM]
CC1CCC2C(=O)N3C(CCC(C)[C@H]3c3ccccc3Br)C(=O)N2C1c1ccccc1Br (stereo partly drawn),"activity change, positive = activation",[1],-55.3% [at 11.4 µM]
same,Potency,[5],3.16 µM (active)
same,Potency,[6],inactive
COC(=O)C/C=C\[C@@H](C)[C@@H](CO)NS(=O)(=O)c1ccc(C)cc1,"activity change, positive = activation",[1],-37.6% [at 11.4 µM]
CC(=O)OC[C@@H]1O[C@H](C/C=N\O[C@@H](C)CN2CCCc3nc(C)c(C)cc32)C=C[C@@H]1OC(C)=O,"activity change, positive = activation",[1],-35.5% [at 11.4 µM]
same,Potency,[5],3.16 µM (active)
COC(=O)[C@@H]1C[C@@H]2CC[C@@H](O)C[C@@H]2N1Cc1ccc(N2CCN(C)CC2)cc1,Potency,[1],inactive
CCc1cc2c(nc1CC)CCN(CC/C(C)=N/O[C@@H](C)CN1CCCc3nc(C)c(C)cc31)C2,"activity change, positive = activation",[1],-50.2% [at 11.4 µM]
same,Potency,[5],3.98 µM (active)
Clc1ccc(C2[C@H]3CN(CC4CCCCC4)[C@H](c4ccccc4)C34CC2(c2ccccc2)C4)cn1 (stereo partly drawn),Potency,[1],inactive
Cn1c(N)c(C(=O)COC(=O)c2cc(-c3ccccc3)nc3ccccc23)c(=O)n(Cc2ccccc2)c1=O,Potency,[1],inactive
CO[C@@H]1COC(=O)[C@@H](CCSC)NC(=O)C/C=C\[C@@H](C)COC(=O)CCC[C@H]1C,"activity change, positive = activation",[1],-30.5% [at 11.4 µM]
C[C@@H]1/C=C\CC(=O)OC[C@H](C)C(=O)N[C@@H](Cc2ccccc2)C(=O)OC1,"activity change, positive = activation",[1],-37.2% [at 11.4 µM]
same,Potency,[5],inactive
same,Potency,[6],inactive
COc1ccc(OC2C=CC(C#Cc3ccc(C(C)(C)C)cc3)OC2CO)cc1 (stereo not drawn),"activity change, positive = activation",[1],-56.3% [at 11.4 µM]
CO/N=C1/c2cc(OC)ccc2O[C@@H](c2cccc(OC)c2)[C@H]1O,"activity change, positive = activation",[1],-52.8% [at 11.4 µM]
CO[C@@H]1COC(=O)C/C=C\[C@@H](C)COC(=O)[C@H](COCc2ccccc2)NC(=O)C/C=C\[C@H]1C,"activity change, positive = activation",[1],-56.3% [at 11.4 µM]
